Measurements: PubChem BioAssay AID1508625 (Wald Lab, School of Medicine, Case Western Reserve …, 2021)

Assay: small molecules boosting NK-mediated OVCAR3 lysis – imaging, primary NK cells, calcein-AM imaging, primary screen (AID 1508625);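 note: compound given to NK cells 16 h before adding targets at 1.5 to 1 ratio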;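 for z-score: more negative robust z means stronger NK killing of tumor cells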
Settings: OVCAR3 lysis by primary NK cells, at 5 µM; z-score: measured here: robust Z-score, single-point normalisation

| SMILES | corrected activity, negative = more killing [%] | z-score |
| --- | --- | --- |
| OC(CN1CCN(C2c3ccccc3-c3ccccc32)CC1)Cn1c2ccccc2c2ccccc21 (stereo not drawn) | -8.62 | -1.82 |
| COCCCNC(=O)c1cc(OC)c(OC)c(OC)c1 | -10.8 | -2.27 |
| Cc1ccc(NC(=O)CSc2ccc(Nc3ccc(C)cc3)nn2)cc1 | -2.33 | -0.695 |
| Cc1c(C(=O)OC(C)C)sc(NC(=O)c2cc3ccccc3c(=O)o2)c1C(=O)OC(C)C | -4.01 | -1.65 |
| CC(C)C(CC(=O)O)NS(=O)(=O)c1ccc(F)cc1 (stereo not drawn) | -3.43 | -0.924 |
| O=C1CSc2ccc(S(=O)(=O)N3CCOCC3)cc2N1 | -4.98 | -1.34 |
| CCC(C)NC(=O)c1ccc2c(=O)n(CCN(CC)CC)c(=S)[nH]c2c1 (stereo not drawn) | -4.1 | -1.09 |
| Cc1cccn2c(=O)c3cc(C(=O)N(CC(C)C)CC(C)C)sc3nc12 | -8.5 | -2.41 |
| CCCCSc1nc2c([nH]c3ccccc32)c(=O)n1-c1ccc(F)cc1 | -4.96 | -1.23 |
| Cc1cc(C)n(C(=O)c2ccc(S(=O)(=O)N3CCCCCC3)cc2)n1 | -2.63 | -1.46 |
| CC(C)NC(=O)CC(=O)NN=C1CCCC1 | -6.06 | -2.58 |
| CCCCOc1ccc(CN2CCN3CCCC3C2C)cc1 (stereo not drawn) | -3.8 | -1.66 |
| Cc1sc2c(c1C)c(=O)n(CCc1ccccc1)c(=O)n2Cc1cccc([N+](=O)[O-])c1 | -2.58 | -0.733 |
| CCOc1ccc2nc(NC(=O)CCC(=O)OCC(F)(F)F)sc2c1 | -3.74 | -1.41 |
| O=C1C2C3CC(C(Br)C3Br)C2C(=O)N1c1cccc2ccccc12 (stereo not drawn) | -3.98 | -1.41 |
| COc1cc([N+](=O)[O-])ccc1N1C(=O)C2C3C=CC(CC3)C2C1=O (stereo not drawn) | 0.65 | 0.231 |
| Cc1ccc(OCCNC(=O)C2CCCCC2)cc1 | -4.66 | -2.59 |
| O=C(Nc1ccccc1C(=O)O)c1cc(S(=O)(=O)Nc2ccc(Br)cc2)ccc1Cl | -14.5 | -3.06 |
| Cc1c(C(=O)Nc2ccccc2O)cccc1[N+](=O)[O-] | -4.28 | -1.61 |
| O=C(CCCOc1ccccc1)N1CCN(c2ccccn2)CC1 | -1.33 | -0.738 |
| COc1ccc(-c2cc(C(=O)NN=Cc3ccncc3)[nH]n2)cc1 | 2.36 | 1.03 |
| O=C(Nc1ccccc1-c1nc2ccccc2[nH]1)c1ccc(S(=O)(=O)N2CCCC2)cc1 | 0.864 | 0.306 |
| CCC(CC)NC(=O)c1cccc(OC)c1OC | -0.109 | -0.0486 |
| Cc1cccc(OCC(=O)N2CCN(S(C)(=O)=O)CC2)c1 | -2.23 | -0.994 |

| SMILES | corrected activity, negative = more killing [%] | z-score |
| --- | --- | --- |
| CCCC12CN3CC(C)(CN(C1)C(=O)c1ccccc1C3=O)C2=O | -4.81 | -1.98 |
| CC1CCCN(c2ncnc3scc(-c4ccccc4)c23)C1 (stereo not drawn) | -2.34 | -0.85 |
| O=C(O)C1CSC(c2cccs2)=N1 (stereo not drawn) | -4.41 | -1.19 |
| Cc1cc(=O)n2[nH]c(C)cc2n1 | -3.27 | -0.975 |
| CCc1ccccc1N1C(=O)C2C(c3ccc(Br)cc3)OC3(C(=O)c4ccccc4C3=O)C2C1=O (stereo not drawn) | 0.455 | 0.141 |
| COc1ccc(NC(=O)NCCc2ccncc2)cc1 | 0.111 | 0.0619 |
| CCOc1ccc(NC(=O)c2c(NCc3ccncc3)sc3c2CCCCC3)cc1 | -0.239 | -0.0869 |
| CCOc1ccc(S(=O)(=O)Nc2ccc(OC(F)(F)F)cc2)c2cccnc12 | -1.89 | -0.602 |
| Cc1cc(=O)oc2ccc(Oc3ccc(C#N)cc3[N+](=O)[O-])cc12 | -0.59 | -0.183 |
| CCOC(=O)c1ccc(NC(=O)c2cnc3n(c2=O)CCS3)cc1 | -6.64 | -2.11 |
| COC(=O)c1ccc(COC(=O)c2cc3ccccc3oc2=O)cc1 | -2.06 | -1.15 |
| O=C(O)C1C2C=CC(O2)C1C(=O)Nc1ccccc1C(F)(F)F (stereo not drawn) | -3.8 | -1.56 |
| COc1ccc(C(=O)NC23CC4CC(CC(C4)C2)C3)c(OC)c1 | -4.55 | -1.79 |
| Cc1ccccc1-n1nnnc1C(c1ccccc1)N(C)Cc1ccc(Cl)c(Cl)c1 (stereo not drawn) | -1.59 | -0.695 |
| CCc1ccc(-n2c(CCC(=O)O)ccc2-c2ccc(F)cc2)cc1 | -1.11 | -0.331 |
| CC1=C(C)CC(C(=O)Nc2ccc(S(=O)(=O)N3CCOCC3)cc2)C(C(=O)O)C1 (stereo not drawn) | -10.2 | -3.17 |
| Cc1ccc(-c2cc(C(=O)O)c3cc(Cl)ccc3n2)cc1C | -3.58 | -1.47 |
| COc1ccccc1OCC(=O)N=Nc1c(O)[nH]c2c(C)cc(Br)cc12 | -2.87 | -1.13 |
| CCN1CCN(C(=O)c2oc3ccc(S(=O)(=O)N4CCCCCC4)cc3c2C)CC1 | -6.41 | -1.6 |
| Cc1ccccc1C(=O)Nc1ccc(C(=O)O)cc1NC(=O)c1ccccc1C | -0.368 | -0.197 |
| c1ccc2nn(C34CC5CC(CC(C5)C3)C4)nc2c1 | -1.32 | -0.685 |
| O=C(CCCN1C(=O)c2cccc3cccc(c23)C1=O)NCCO | -1.75 | -0.651 |
| CC(C)C(NC(=O)c1ccccc1)C(=O)NC1=NCCS1 (stereo not drawn) | -2 | -0.869 |
| Cc1ccc(NC(=O)CSc2nc3c([nH]c4ccccc43)c(=O)n2-c2ccc(F)cc2)cc1 | -5.11 | -1.27 |

| SMILES | corrected activity, negative = more killing [%] | z-score |
| --- | --- | --- |
| Cc1ccccc1C(=NS(=O)(=O)c1ccc(Br)cc1)Nc1ccccc1 | -3.32 | -1.18 |
| CC(=O)CSc1nc(-c2cccs2)cc(C(F)(F)F)c1C#N | -1.56 | -0.485 |
| COc1ccc(-c2nocc2C(N)=O)cc1OC | -3.72 | -1.63 |
| CCOc1ccc(C2C(N3C(=O)c4cccc([N+](=O)[O-])c4C3=O)C(=O)N2c2cc(Cl)ccc2C)cc1 (stereo not drawn) | -3.8 | -1.18 |
| O=[N+]([O-])c1ccc(OCc2ccc(Br)cc2)cc1 | -1.79 | -0.994 |
| N#Cc1ccccc1NC(=O)CSc1nnc(N)s1 | 2.04 | 0.632 |
| CCOc1ccc(-n2c(SCc3ccccc3Cl)nc3c(c2=O)SCC3)cc1 | -3.11 | -0.774 |
| COc1cccc(-n2c(SCC(=O)Nc3ccccc3F)nc3c([nH]c4ccccc43)c2=O)c1 | -10.8 | -2.69 |
| Cc1ccccc1N1C(=O)c2ccc(C(=O)Nc3cccc([N+](=O)[O-])c3)cc2C1=O | -3.72 | -1.15 |
| Cc1nc2ccc3nc(NC(=O)c4cc([N+](=O)[O-])ccc4Cl)sc3c2s1 | -2.51 | -0.528 |
| O=C(O)c1cccc(N2C(=O)c3ccc(C(=O)c4ccc5c(c4)C(=O)N(c4cccc(C(=O)O)c4)C5=O)cc3C2=O)c1 | -1.17 | -0.363 |
| Brc1ccc(SCCc2nc3ccccc3o2)cc1 | -4.19 | -1.56 |
| COc1cc(C=Nc2ccc(Oc3ccccc3)cc2)ccc1OC(C)=O | -3.39 | -1.34 |
| O=C(Nc1cccc(-c2nc3ccccc3o2)c1)C1CCCCC1 | -2.15 | -0.667 |
| Cc1ccc(-n2ncc3c(=O)[nH]c(SCC(C)C)nc32)cc1C | -9.35 | -2.29 |
| CCOc1ccc(-n2c(SCC(=O)Nc3ccc(C)cc3)nc3c([nH]c4ccccc43)c2=O)cc1 | -5.11 | -1.27 |
| CC(=O)N1CCc2[nH]c3ccccc3c2C1 | -1.79 | -0.676 |
| COC(=O)c1cc2nc(-c3ccccc3)cc(C)n2n1 | -2.69 | -1.39 |
| O=C1C(=O)N(CO)C(c2ccccc2)C1=C(O)c1ccccc1 (stereo not drawn) | -3.26 | -1.23 |
| O=C(CCCC(=O)Nc1cccc(Cl)c1)Nc1cccc(Cl)c1 | -2.22 | -0.828 |
| CC(C)NC(=O)CCNC(=O)Cn1cnc2sc3c(c2c1=O)CCCC3 | -6.97 | -2.22 |
| Cc1ccc(OCCNC2CCCC2)c(C)c1 | 0.166 | 0.0921 |
| Cc1ccc(OCCCN2CCNCC2)c([N+](=O)[O-])c1 | -1.55 | -0.864 |
| CC(C)Oc1ccc(CNC2CCOC(C)(C)C2)cc1 (stereo not drawn) | -3.04 | -1.2 |

| SMILES | corrected activity, negative = more killing [%] | z-score |
| --- | --- | --- |
| CC1(C(=O)NCC2CCCO2)CCC(=O)N1CCc1ccccc1 (stereo not drawn) | -6.77 | -1.92 |
| N#Cc1cc2c(N)c(C(=O)Nc3ccccc3Oc3ccccc3)sc2nc1N | 0.0831 | 0.0248 |
| Cc1sc(NC(=O)C2c3ccccc3Oc3ccccc32)c(C(N)=O)c1C | -5.26 | -2.16 |
| Cc1ccc(N2CCN(c3ccc(N4C(=O)C5CCCCC5C4=O)cc3[N+](=O)[O-])CC2C)cc1 (stereo not drawn) | -4.67 | -1.7 |
| Cc1cc(Cl)ccc1OCC(=O)Nc1cccc2c1C(=O)c1ccccc1C2=O | -3.52 | -1.45 |
| O=C1NN(c2cccc(Cl)c2)C(=O)C1=Cc1cc(Cl)ccc1O | -4.57 | -1.45 |
| CCOC(=O)Cn1nc(-c2ccc(C)cc2)ccc1=O | -0.853 | -0.23 |
| COC(=O)c1[nH]c(=O)c2ccccc2c1O | -4.14 | -1.63 |
| Cc1ccc2nc(NC(=O)COC(=O)CSc3nc(C)cc(C)n3)sc2c1 | -4.93 | -1.86 |
| COc1ccccc1C1C(=C(O)c2ccccc2)C(=O)C(=O)N1CC(C)O (stereo not drawn) | -4.26 | -1.62 |
| COc1cc(OC)cc(C(=O)N2CCN(C3CCC(C)CC3)CC2)c1 (stereo not drawn) | -1.69 | -0.755 |
| Cc1cc(C)cc(-n2cnc3cc(C(=O)NC4CCCCCC4)ccc32)c1 | -4.5 | -1.21 |
| Cc1ccc2nc(NC(=O)COC(=O)c3ccc(Br)o3)sc2c1 | -3.82 | -1.44 |
| Cc1c(N=Cc2c[nH]c3ccccc23)cccc1[N+](=O)[O-] | -2.05 | -0.872 |
| Cc1cc(C)cc(NC(=O)c2cc(S(=O)(=O)NC3CCCCC3)ccc2F)c1 | -5.25 | -1.42 |
| Cc1ccc(OCCCCNC2CCCCC2)c(C)c1 | 4.21 | 2.34 |
| CC1CCN(CCCCCOc2ccccc2Br)CC1 | -0.201 | -0.0828 |
| COc1ccc(S(=O)(=O)N2CCN(C(=O)COc3ccc4ccccc4c3)CC2)cc1 | -2.15 | -0.961 |
| Cc1oc(-c2cccc(Br)c2)nc1CN1CCC(C(=O)NCc2ccc(Cl)cc2)CC1 | -6.33 | -1.71 |
| Cc1c(NC(=O)COc2ccc(Oc3ccccc3)cc2)c(=O)n(-c2ccccc2)n1C | 1.22 | 0.434 |
| COC(=O)c1cc(Cl)c(NC(=O)c2cc3ccccc3oc2=O)cc1OC | -1.77 | -0.79 |
| CC(=O)Nc1ccc(N2C(=O)C3C4CC(C(Br)C4Br)C3C2=O)cc1 (stereo not drawn) | -2.24 | -0.796 |
